Compound activity: PubChem, Broad Institute
Only a selection was taken, and hits are over-represented in it overall.
Hedgehog inh – Hedgehog pathway signaling inhibitors, primary screen, luminescence, Shh-LIGHT2 cells, Gli-luciferase | Shh-LIGHT2 Gli-luciferase reporter, 30 h | inhibition, % (no concentration beside the values) | hit rate 2.1% among 22,000;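 active means mean inhibition across valid replicates above about 65%, limit read from the data; inconclusive means mean under the limit, yet half or more replicates past it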;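 further: pathway switched on by Shh-conditioned medium diluted 1 in 25 in low serum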
MITF inh – inhibitors of MITF, primary screen, MITF inhibitor project, cell-based, luminescence | TRPM1 promoter luciferase, 24 h | inhibition, % (no concentration beside the values) | hit rate 0.28% among 37,000 | AID 2240, 2010; in the data active means inhibition above about 85%; inconclusive means no clear call, values can overlap the other calls; inactive means below about 68%;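 further: human melanocyte line stably carrying TRPM1 promoter luciferase reporter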
* marks the source's active call; other numbers are inactive results; ? = inconclusive; . = no result given; ! = not active in a repeat.

SMILES	Hedgehog inh	MITF inh
Cc1oc2c(c1C(=O)NCCC(C)C)C(=O)c1ccccc1C2=O	90*	?
Nc1ncnc2c1ncn2C1CCC(CO)O1 (stereo unspecified)	-62	1
Cc1ccc(C)n1-c1ccc(C(=O)OCC(=O)c2ccc(Cl)cc2)cc1	46	-13
CCn1c(SCC(=O)Nc2ccc(I)cc2C)nnc1-c1ccccc1	.	5
CCOC(=O)c1c(NC(=O)C(C)n2nc([N+](=O)[O-])c(Br)c2C)sc2c1CCC2 (stereo unspecified)	.	3
Cc1noc(C)c1NC(=O)Nc1ccc2c(c1)C(=O)N([C@H](C)CO)C[C@H](C)[C@@H](CN(C)Cc1ccc(Oc3ccccc3)cc1)O2	33	-2
C[C@H](CO)N1C[C@H](C)[C@H](CN(C)S(=O)(=O)c2ccc(Cl)cc2)Oc2c(NS(=O)(=O)c3cccs3)cccc2C1=O	77*	12
Cc1cc(C(=O)Nc2cccc3c2O[C@H](CN(C)Cc2ccc(Oc4ccccc4)cc2)[C@H](C)CN([C@@H](C)CO)C3=O)n(C)n1	-20	-16
COc1cc(CC2COC(=O)C2(O)Cc2ccc(O)c(OC)c2)ccc1O (stereo unspecified)	-28	91*
Cc1ccc(Cl)cc1N(CC(=O)Nc1ccc(C(N)=O)cc1)S(C)(=O)=O	.	-22
CC(C)(C)[C@]1(O)CCN2C[C@H]3c4ccccc4CCc4cccc(c43)[C@@H]2C1	78*	30
C[C@@H]1CCCCO[C@H](CN(C)S(=O)(=O)c2ccc(Cl)cc2)[C@@H](C)CN([C@H](C)CO)C(=O)c2cc(NS(=O)(=O)c3ccc(Cl)cc3)ccc2O1	14	36
CN(C1CCCCC1)S(=O)(=O)c1cc(Cl)ccc1Cl	2	-17
N#CC(C#N)=C(N)/C(C#N)=C/c1cc(O)c(O)c(O)c1	76*	-9
COc1ccc(S(=O)(=O)Nc2ccc3c(c2)C(=O)N([C@@H](C)CO)C[C@H](C)[C@H](CN(C)Cc2ccc(Cl)c(Cl)c2)O3)cc1	20	8
Cc1ccc(S(=O)(=O)N2c3ccccc3C(C)(c3ccccc3)CC2(C)C)cc1 (stereo unspecified)	57	41
C[C@@H]1CN([C@@H](C)CO)C(=O)c2cccc(NC(=O)C3CCOCC3)c2O[C@H]1CN(C)S(=O)(=O)c1ccc(Cl)cc1	-11	-14
CC1=C(CO)C(=O)OC([C@@H](C)C2CC[C@H]3C4C[C@H]5O[C@]56[C@@H](O)C=CC(=O)[C@]6(C)C4CC[C@]23C)C1 (stereo partly specified)	?	90*
Cc1ccccc1NC(=O)CCC(=O)OC1CCC(C(C)(C)C)CC1 (stereo unspecified)	29	-11
Cc1ccc(S(=O)(=O)N(C)C[C@@H]2Oc3c(NC(=O)Nc4ccc(F)cc4)cccc3C(=O)N([C@@H](C)CO)C[C@H]2C)cc1	0	-17
C[C@H](CO)N1C[C@H](C)[C@H](CN(C)C(=O)Nc2cccc3ccccc23)Oc2c(NC(=O)c3ccc(-c4nccs4)cc3)cccc2C1=O	-25	-19
Cc1ccc(O)c(C2=Nc3ccccc3N=C(C(F)(F)F)C2)c1	-56	19
COC(=O)C1=C(C)NC(C)=C(C(=O)OCCCN2CCC(c3ccccc3)(c3ccccc3)CC2)C1c1cccc([N+](=O)[O-])c1 (stereo unspecified)	72*	110*
CCOC(=O)c1c(CSc2nc(C)ccc2C#N)oc2ccc(OC(C)=O)cc12	100*	66
CC1(C)CC[C@]2(C(=O)O)CC[C@]3(C)C(=CCC4[C@@]5(C)CC[C@H](O[C@@H]6O[C@H](C(=O)O)[C@@H](O[C@@H]7O[C@H](CO)[C@@H](O)[C@H](O)[C@H]7O)[C@H](O)[C@H]6O[C@@H]6O[C@H](CO)[C@@H](O)[C@H](O)[C@H]6O)C(C)(C)C5CC[C@]43C)C2C1 (stereo partly specified)	16	0
SMILES	Hedgehog inh	MITF inh
C[C@H]1CN([C@@H](C)CO)C(=O)Cc2cc(NC(=O)Nc3ccccc3)ccc2O[C@@H]1CN(C)Cc1ccc2c(c1)OCO2	70*	-7
CCOc1cccc(NC(=O)C2CC(=O)N(/N=C(\C)c3ccc(Br)s3)C(=N)S2)c1 (stereo unspecified)	-30	-16
COc1ccc(NC(=O)Nc2cccc3c2O[C@H](CN(C)S(=O)(=O)c2ccccc2)[C@H](C)CN([C@H](C)CO)C3=O)cc1	75*	-57
Cc1ccc(S(=O)(=O)Nc2ccc(Br)cc2CNc2nc3ccccc3n2C)cc1	.	13
Cc1cc(C(C)(C)C)c(O)c(C(C)(C)C)c1	-5	-14
CC(C)(C)NC(=O)C[n+]1cccc(/C=N/O)c1	-18	-10
C=CCOC1=NC2C(C(=O)N(C)C(=O)N2C)N1C (stereo unspecified)	14	-13
Cc1ccc(S(=O)(=O)Nc2ccc3c(c2)C(=O)N([C@H](C)CO)C[C@H](C)[C@H](CN(C)Cc2ccc(C(=O)O)cc2)OCCCC[C@@H](C)O3)cc1	.	-1
COc1ccc(COCC(O)CS(=O)(=O)Cc2ccc(C)cc2)cc1 (stereo unspecified)	-22	3
O=C(Nc1cc(C(F)(F)F)cc(C(F)(F)F)c1)C(=S)N1CCCCC1	14	5
COc1ccc(S(=O)(=O)Nc2cccc3c2O[C@H](CN(C)C(=O)NC2CCCCC2)[C@@H](C)CN([C@@H](C)CO)C3=O)cc1	-42	-10
CC(C)(C)c1ccc(-c2[nH]nc(NS(=O)(=O)c3ccccc3)c2Br)cc1	95*	13
CC(C)(C)C1CCc2c(sc(NC(=O)COc3ccccc3Cl)c2C(N)=O)C1 (stereo unspecified)	.	-15
CC1OC(OC2C(C(=O)O)OC(O[C@H]3CC[C@@]4(C)C(CC[C@]5(C)C4CC=C4C6CC(C)(C)CC[C@]6(C(=O)OC6OC(CO)C(O)C(O)C6O)CC[C@]45C)C3(C)C)C(O)C2O)C(OC2OCC(O)C(O)C2O)C(O)C1O (stereo partly specified)	1	-71
CC(C)NC(=O)Nc1ccc2c(c1)CC(=O)N([C@@H](C)CO)C[C@H](C)[C@H](CN(C)S(=O)(=O)c1cn(C)cn1)O2	.	1
N#C/C(=C\Nc1cc(C(F)(F)F)cc(C(F)(F)F)c1)S(=O)(=O)Cc1ccc(Cl)cc1	107*	72
Cc1csc(NC(=O)CSc2nc(C34CC5CC(CC(C5)C3)C4)ccc2C#N)n1	75*	63
CC(=O)[C@@]1(O)CC[C@H]2[C@@H]3C[C@H](C)C4=CC(=O)C=C[C@]4(C)[C@@]3(F)[C@@H](O)C[C@@]21C	67*	-36
CC(C)c1ccc2c(c1)CCC1[C@](C)(C(=O)O)CCC[C@]21C (stereo partly specified)	-20	-22
Cn1c(O)c(C=Nc2cccc(Cl)c2)c2ccccc21	.	7
CC(C)NC(=O)Nc1cccc2c1O[C@H](CN(C)S(=O)(=O)c1ccc(Cl)cc1)[C@@H](C)CN([C@H](C)CO)C2=O	-4	1
Cc1oc2c(c1C(=O)NCc1ccccc1)C(=O)c1ccccc1C2=O	93*	58
CS(=O)(=O)N(CC(=O)NC1CCCCCC1)c1ccc(F)cc1	.	-1
O=S(=O)(Nc1nc2ccccc2nc1NCCc1ccccc1)c1ccc(Cl)cc1	78*	47
S=c1[nH]nc(CSCc2cccc3ccccc23)n1C1CCCCC1	69*	18
SMILES	Hedgehog inh	MITF inh
Nc1nc2ccc(OC(F)(F)F)cc2s1	68*!	-44
Cc1noc(C)c1S(=O)(=O)Nc1cccc2c1O[C@@H](CN(C)S(=O)(=O)c1ccc(Cl)cc1)[C@@H](C)CN([C@H](C)CO)C2=O	67*	7
Cc1c(OC(=O)c2ccco2)ccc2c3c(c(=O)oc12)CCC3	3	-8
Cc1cc(C(=O)Nc2cccc3c2O[C@@H](CN(C)Cc2ccc(Oc4ccccc4)cc2)[C@H](C)CN([C@H](C)CO)C3=O)n(C)n1	69*	42
C/S(=N/C(=O)Nc1ccc(Cl)cc1)c1ccc(OC(=O)c2ccc(Cl)cc2)cc1 (stereo unspecified)	-25	15
OCc1nc(-c2cc(C(F)(F)F)cc(C(F)(F)F)c2)cs1	11	-7
